Test results taken from PubChem BioAssay (NCI).
This is part of a sample that, as a whole, favours compounds with a hit. Of some 79,000 tested, about 15% had one in any assay. Activity calls are given as the source filed them. Cut-off read from the data, not from the text of the source: active = growth inhibition above about 70%; inactive = the rest.

What was measured:
[1] = NCI Yeast Anticancer Drug Screen. Data for the rad52 strain (AID 147);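 note: 0% = growth of vehicle-treated control cultures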; conditions: S. cerevisiae rad52 mutant growth inhibition, stronger effect = higher value
Procedure, shortened: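 Vehicle-treated cultures served as the reference for growth inhibition of compound-exposed yeast bearing a DNA repair mutation.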

[2] = NCI Yeast Anticancer Drug Screen. Data for the wt1 strain (AID 149);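 note: 0% = growth of vehicle-treated wt1 cultures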; conditions: S. cerevisiae wt1 strain (SPY 50644) growth inhibition, stronger effect = higher value
Procedure, shortened: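 Growth inhibition read against vehicle controls after compound exposure of the wt1 yeast strain.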

[3] = NCI Yeast Anticancer Drug Screen. Data for the rad50EPP+ strain (AID 151);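 note: 0% = growth of vehicle-treated control cultures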; conditions: S. cerevisiae rad50 mutant strain, stronger effect = higher value
Procedure, shortened: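 In this screen, rad50EPP+ yeast were exposed to compounds. Growth inhibition was scored against vehicle-treated controls.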

[4] = NCI Yeast Anticancer Drug Screen. Data for the mgt1 strain (AID 153); conditions: S. cerevisiae mgt1 mutant growth inhibition, stronger effect = higher value
Procedure, shortened: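 mgt1 strain exposed; growth vs vehicle control recorded as inhibition.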

[5] = NCI Yeast Anticancer Drug Screen. Data for the rad50 strain (AID 155);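 note: 0% = growth of vehicle-only cultures of the same strain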; conditions: S. cerevisiae rad50 strain growth inhibition, stronger effect = higher value
Procedure, shortened: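 Readout: growth inhibition relative to vehicle-treated cultures. Compound exposure was carried out in a genetically defined yeast strain deficient in DNA damage repair.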

[6] = NCI Yeast Anticancer Drug Screen. Data for the mec2-1 strain (AID 157); conditions: S. cerevisiae mec2-1 strain, stronger effect = higher value
Procedure, shortened: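 Vehicle-treated cultures served as reference for growth inhibition of compound-exposed mec2-1 yeast.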

[7] = NCI Yeast Anticancer Drug Screen. Data for the rad14 strain (AID 159);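 note: 0% = growth of vehicle-treated control cultures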; conditions: S. cerevisiae rad14 strain growth inhibition, stronger effect = higher value
Procedure, shortened: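 Growth inhibition vs vehicle controls; genetically altered yeast strain (DNA damage repair defect) treated with test compounds.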

[8] = NCI Yeast Anticancer Drug Screen. Data for the sgs1 mgt1 strain (AID 161);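 note: 0% = growth of cultures given vehicle only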; conditions: S. cerevisiae sgs1 mgt1 strain, stronger effect = higher value
Procedure, shortened: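 Genetically altered yeast, compound exposure, growth inhibition relative to vehicle.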

[9] = NCI Yeast Anticancer Drug Screen. Data for the CLN2oe strain (AID 163);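 note: 0% = growth of vehicle-only control cultures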; conditions: S. cerevisiae CLN2oe strain, stronger effect = higher value
Procedure, shortened: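 Inhibition relative to vehicle-treated yeast is reported. Cells: strain with genetic alteration in cell-cycle control, grown with compound.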

[10] = NCI Yeast Anticancer Drug Screen. Data for the cln2 rad14 strain (AID 165);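 note: 0% = growth equal to vehicle treated cultures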; conditions: S. cerevisiae cln2 rad14 strain, stronger effect = higher value
Procedure, shortened: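 Each compound was tested on cln2 rad14 yeast. Inhibition of growth was calculated against vehicle-exposed controls.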

[11] = NCI Yeast Anticancer Drug Screen. Data for the bub3 strain (AID 167); conditions: S. cerevisiae bub3 mutant strain, stronger effect = higher value
Procedure, shortened: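 Readout: yeast growth inhibition, expressed relative to vehicle-only wells. The test organism is a mutant strain from a panel with lesions in DNA repair or checkpoint genes.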

[12] = NCI Yeast Anticancer Drug Screen. Data for the wt2 strain (AID 169);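 note: 0% = growth of vehicle-treated yeast cultures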; conditions: S. cerevisiae wt2 strain growth inhibition, stronger effect = higher value
Procedure, shortened: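 Inhibition of yeast growth was determined after compound treatment, normalised to controls receiving only vehicle.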

[13] = NCI Yeast Anticancer Drug Screen. Data for the mlh1 strain (AID 171);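 note: 0% = growth of vehicle-treated control cultures of the same strain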; conditions: S. cerevisiae mlh1 strain growth inhibition, stronger effect = higher value
Procedure, shortened: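 Vehicle-normalised growth inhibition of a repair- or checkpoint-altered yeast strain following compound treatment.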

[14] = NCI Yeast Anticancer Drug Screen. Data for the sgs1 strain (AID 173);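 note: 0% = growth of vehicle-only control cultures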; conditions: S. cerevisiae sgs1 mutant, stronger effect = higher value
Procedure, shortened: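 Screen format: yeast with repair or checkpoint alterations, compound exposure, growth read relative to vehicle.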

[15] = NCI Yeast Anticancer Drug Screen. Data for the mlh1 rad18 strain (AID 175); conditions: S. cerevisiae mlh1 rad18 strain growth inhibition, stronger effect = higher value
Procedure, shortened: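 Vehicle-treated cultures served as the reference for growth inhibition in a yeast strain carrying DNA damage repair alterations exposed to each compound.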

[16] = NCI Yeast Anticancer Drug Screen. Data for the rad18 strain (AID 177); conditions: S. cerevisiae rad18 mutant growth inhibition, stronger effect = higher value
Procedure, shortened: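 Test articles were incubated with altered yeast defective in DNA damage repair. Results are given as inhibition of growth versus vehicle.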

[17] = at 5.0 µM (retest, dose inferred, filed as 0.5)
[18] = at 50.0 µM (retest, dose inferred, filed as 5.0)

Measured: growth inhibition

CCCCOC(=O)CSSCC(=O)OCCCC
active: [1]; at 33.0 µM 83% | [1]; at 100.0 µM 97% | [2]; at 33.0 µM 81% | [2]; at 100.0 µM 97% | [3]; at 33.0 µM 89% | [3]; at 100.0 µM 97% | [4]; at 33.0 µM 83% | [4]; at 100.0 µM 99% | [5]; at 33.0 µM 76% | [5]; [18] 99% | [5]; at 50.0 µM 91% | [5]; at 100.0 µM 97% | [6]; at 33.0 µM 80% | [6]; [18] 99% | [6]; at 50.0 µM 91.9% | [6]; at 100.0 µM 98% | [7]; at 33.0 µM 71% | [7]; at 100.0 µM 97% | [8]; [18] 99% | [9]; at 100.0 µM 98% | [10]; [18] 99% | [11]; at 33.0 µM 88% | [11]; [18] 98% | [11]; at 100.0 µM 99% | [12]; at 33.0 µM 70% | [12]; at 100.0 µM 98% | [13]; at 33.0 µM 74% | [13]; at 100.0 µM 98% | [14]; at 33.0 µM 70% | [14]; at 100.0 µM 96% | [15]; [18] 99% | [15]; at 50.0 µM 90.2% | [16]; at 33.0 µM 84% | [16]; at 100.0 µM 98%
inactive: [1]; at 1.2 µM -20% | [1]; at 3.7 µM -9% | [1]; at 11.0 µM 28% | [2]; at 1.2 µM -7% | [2]; at 3.7 µM -2% | [2]; at 11.0 µM 13% | [3]; at 1.2 µM -17% | [3]; at 3.7 µM -5% | [3]; at 11.0 µM 45% | [4]; at 1.2 µM 16% | [4]; at 3.7 µM 10% | [4]; at 11.0 µM 45% | [5]; at 1.2 µM -11% | [5]; at 3.7 µM 2% | [5]; [17] 44% | [5]; at 11.0 µM 17% | [6]; at 1.2 µM -38% | [6]; at 3.7 µM -10% | [6]; [17] 48% | [6]; at 11.0 µM 7% | [7]; at 1.2 µM -11% | [7]; at 3.7 µM -13% | [7]; at 11.0 µM -3% | [8]; [17] 9% | [9]; at 1.2 µM 8% | [9]; at 3.7 µM 4% | [9]; at 11.0 µM 8% | [9]; at 33.0 µM 61% | [10]; [17] 32% | [11]; at 1.2 µM 14% | [11]; at 3.7 µM 14% | [11]; [17] 56% | [11]; at 11.0 µM 53% | [12]; at 1.2 µM -15% | [12]; at 3.7 µM -1% | [12]; at 11.0 µM 8% | [13]; at 1.2 µM -26% | [13]; at 3.7 µM 7% | [13]; at 11.0 µM 37% | [14]; at 1.2 µM -30% | [14]; at 3.7 µM -8% | [14]; at 11.0 µM 18% | [15]; [17] 40% | [16]; at 1.2 µM -2% | [16]; at 3.7 µM 15% | [16]; at 11.0 µM 40%

CSc1s[s+]c(SC)c1-c1ccccc1
active: [1]; at 100.0 µM 72% | [3]; at 33.0 µM 93% | [3]; at 100.0 µM 89% | [4]; at 100.0 µM 76% | [5]; at 50.0 µM 72.3% | [8]; [18] 73% | [11]; [18] 72% | [11]; at 100.0 µM 75% | [14]; at 100.0 µM 70% | [15]; at 50.0 µM 71.8% | [16]; at 100.0 µM 73%
inactive: [1]; at 1.2 µM 13% | [1]; at 3.7 µM 4% | [1]; at 11.0 µM 9% | [1]; at 33.0 µM 54% | [2]; at 1.2 µM 5% | [2]; at 3.7 µM 15% | [2]; at 11.0 µM 18% | [2]; at 33.0 µM 49% | [2]; at 100.0 µM 65% | [3]; at 1.2 µM 14% | [3]; at 3.7 µM 10% | [3]; at 11.0 µM 61% | [4]; at 1.2 µM 13% | [4]; at 3.7 µM 28% | [4]; at 11.0 µM 25% | [4]; at 33.0 µM 59% | [5]; at 1.2 µM -3% | [5]; at 3.7 µM 2% | [5]; [17] 28% | [5]; at 11.0 µM 11% | [5]; at 33.0 µM 58% | [5]; [18] 46% | [5]; at 100.0 µM 68% | [6]; at 1.2 µM 7% | [6]; at 3.7 µM -5% | [6]; [17] 48% | [6]; at 11.0 µM 1% | [6]; at 33.0 µM 51% | [6]; [18] 52% | [6]; at 50.0 µM 60.6% | [6]; at 100.0 µM 59% | [8]; [17] -6% | [9]; at 1.2 µM 9% | [9]; at 3.7 µM 12% | [9]; at 11.0 µM 4% | [9]; at 33.0 µM 34% | [9]; at 100.0 µM 42% | [10]; [17] 26% | [10]; [18] 59% | [11]; at 1.2 µM 9% | [11]; at 3.7 µM 12% | [11]; [17] 36% | [11]; at 11.0 µM 24% | [11]; at 33.0 µM 66% | [12]; at 1.2 µM -26% | [12]; at 3.7 µM -19% | [12]; at 11.0 µM -34% | [12]; at 33.0 µM 39% | [12]; at 100.0 µM 68% | [13]; at 1.2 µM -35% | [13]; at 3.7 µM -23% | [13]; at 11.0 µM -14% | [13]; at 33.0 µM 52% | [13]; at 100.0 µM 13% | [14]; at 1.2 µM -20% | [14]; at 3.7 µM -29% | [14]; at 11.0 µM -15% | [14]; at 33.0 µM 47% | [15]; [17] 34% | [15]; [18] 56% | [16]; at 1.2 µM 3% | [16]; at 3.7 µM 14% | [16]; at 11.0 µM 22% | [16]; at 33.0 µM 63%

CN(C)CCNc1cccc2sc3ccc(O)cc3c(=O)c12
inactive: [1]; at 1.2 µM 0% | [1]; at 3.7 µM 1% | [1]; at 11.0 µM 10% | [1]; at 33.0 µM 20% | [1]; at 100.0 µM 43% | [2]; at 1.2 µM 1% | [2]; at 3.7 µM 6% | [2]; at 11.0 µM 3% | [2]; at 33.0 µM 4% | [2]; at 100.0 µM 6% | [3]; at 1.2 µM 2% | [3]; at 3.7 µM 11% | [3]; at 11.0 µM 15% | [3]; at 33.0 µM 26% | [3]; at 100.0 µM 33% | [4]; at 1.2 µM -1% | [4]; at 3.7 µM -5% | [4]; at 11.0 µM -3% | [4]; at 33.0 µM 0% | [4]; at 100.0 µM 6% | [5]; at 1.2 µM 4% | [5]; at 3.7 µM 6% | [5]; [17] 14% | [5]; at 11.0 µM 11% | [5]; at 33.0 µM 31% | [5]; at 100.0 µM 47% | [6]; at 1.2 µM 4% | [6]; at 3.7 µM 5% | [6]; [17] -1% | [6]; at 11.0 µM 8% | [6]; at 33.0 µM 9% | [6]; [18] 17% | [6]; at 50.0 µM 18.5% | [6]; at 100.0 µM 7% | [8]; [17] 1% | [8]; [18] 7% | [8]; at 50.0 µM 48.1% | [9]; at 1.2 µM -6% | [9]; at 3.7 µM -11% | [9]; at 11.0 µM -8% | [9]; at 33.0 µM -5% | [9]; at 100.0 µM 4% | [10]; [17] 3% | [10]; [18] 26% | [10]; at 50.0 µM 45.5% | [11]; at 1.2 µM 2% | [11]; at 3.7 µM -4% | [11]; [17] 1% | [11]; at 11.0 µM -1% | [11]; at 33.0 µM -2% | [11]; [18] 8% | [11]; at 50.0 µM 36.2% | [11]; at 100.0 µM -4% | [12]; at 1.2 µM 1% | [12]; at 3.7 µM -2% | [12]; at 11.0 µM 0% | [12]; at 33.0 µM 1% | [12]; at 100.0 µM 4% | [13]; at 1.2 µM 1% | [13]; at 3.7 µM 3% | [13]; at 11.0 µM 4% | [13]; at 33.0 µM 4% | [13]; at 100.0 µM 8% | [14]; at 1.2 µM -1% | [14]; at 3.7 µM -1% | [14]; at 11.0 µM 2% | [14]; at 33.0 µM 3% | [14]; at 100.0 µM 3% | [15]; [17] -3% | [15]; [18] 44% | [15]; at 50.0 µM 66.5%
active: [5]; [18] 90% | [5]; at 50.0 µM 87.8%
